Only some compounds are listed: those with a hit (about 3.6% of all), similar ones and a draw of the others.
NRP1-CendR mod: alters CendR peptide binding to human NRP-1; O14786; FAM-RPARPAR peptide binding to NRP-1, fluorescence polarization; inhibition, % at 25 µM; hit rate 0.85% among 360,000; AID 602438;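 active = inhibition or corrected inhibition above about 18%, plus a signal ratio from 0.5 to 1.5, limit read from the data, passing the limit was not always enough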
FAS-TE inh: FAS thioesterase (human) inhibition; P49327; inhibition, % at 15 µM; AID 602261; recombinant FAS-TE, OMFH fluorogenic substrate, fluorescence endpoint; hit rate 0.67% among 360,000;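 active = compounds whose normalised, plate-corrected inhibition of enzyme fluorescence in the single-dose primary screen is 50% or more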;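 also: 0% = DMSO with enzyme and 100% = substrate without enzyme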
Myeloid diff MLP: compounds promoting myeloid differentiation | ER-HoxA9 myeloid progenitors, lysozyme-GFP differentiation, flow cytometry | calls only at 10 µM | hit rate 1% among 360,000;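 active = normalized GFP-positive differentiation at or above the plate's own cutoff, the solvent-only control mean plus 3 SD; inconclusive = no clear call, values can overlap the other calls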;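 also: cells exposed to compound for four days before flow analysis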
NadD block: NadD (S. aureus) enzyme inhibition; inhibition, % at 20 µM; purified NadD enzyme, colorimetric absorbance read-out; hit rate 0.78% among 360,000; in the data active = inhibition above about 26%
CRFBP-R2 block: blocks CRF-induced signaling of the CRF-BP/CRF-R2 complex | HEK293 CRF-R2/CRF-BP, CRF-induced calcium fluorescence | inhibition, % at 11.8 µM | hit rate 0.59% among 350,000 | AID 588475;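 active = inhibition of the ligand-induced calcium signal above about 50% at the single tested concentration, limit read from the data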
Numbers without * were called inactive; i = inactive; ? = inconclusive; · = no result shown; + = active, no number; ! = repeats disagree.

SMILES	NRP1-CendR mod	FAS-TE inh	Myeloid diff MLP	NadD block	CRFBP-R2 block
COc1ccc(C2CC(c3ccccc3)Nc3nc(N)nn32)cc1 (stereo not drawn)	0	-6	i	2	-17
Cc1cc([N+](=O)[O-])ccc1NCc1ccccc1	15	18	i	-4	114*
CC1=C(C#N)C(=O)NC(C)(C)C1	12	-6	i	6	54*
O=C1CCCN1CCCNc1ccc2nnc(CCC(=O)N3CCN(c4ccccc4)CC3)n2n1	3	-5	i	3	-7
COc1ccc(/C=N/Nc2nc(-c3cccnc3)nc3ccccc23)cc1OC	6	-2	i	-2	-9
CCc1nc2ccc(C(=O)N3CCCCC3)cn2c1N(CCC(C)C)CCN(C)C	2	-9	i	-7	·
O=C(Nc1ccc2c(c1)OCO2)O[C@@H]1C[C@H]2CCC(=O)N3CC[C@@H](C1)[C@@H]23	21*	-7	i	-8	-4
CCOC(=O)C1CCCN(S(=O)(=O)c2ccc3c(c2)N(C)C(=O)CC(=O)N3C)C1 (stereo not drawn)	11	-5	+	1	2
CC(C)(C)c1ccc(C2=NC(=O)C(CC(=O)O)S2)cc1 (stereo not drawn)	-5	-15	+	-1	-23
COc1ccc(C(=O)N/N=C/c2ccccn2)cc1OC	16	-2	i	-5	0
c1ccc2c(c1)OCC(c1nnc3n1-c1ccccc1SC3)O2 (stereo not drawn)	45*	-3	·	1	4
O=C(NCc1ccccc1)C(=O)NCC1OCCN1C(=O)c1cccs1 (stereo not drawn)	-1	-10	i	-6	4
Cn1c(=O)c2cc(NC(=O)NCCc3cccs3)ccc2n1C/C=C/c1ccccc1	11	6	i	6	·
CC(C1CC2CCC1C2)N1CC(O)=C(c2nc3ccccc3[nH]2)C1=N (stereo not drawn)	-36	5	+	-3	-37
COc1ccccc1-n1cnnc1SCC(=O)NCc1cccs1	5	-8	i	1	82*
O=C(ON=C1CCN(c2ccc([N+](=O)[O-])cc2)CC1)c1ccccc1	2	24	i	1	64*
CCc1nn2c(=O)cc(COc3ccc(/C=C4\C(=N)N5N=C(CC(C)C)SC5=NC4=O)cc3)nc2s1	·	·	·	·	6
CN(/N=C\c1ccc(O)c(O)c1)c1nc(-c2ccccc2)cc(-c2ccccc2)n1	5	21	i	33*	-33
CC(=O)C1=C(c2cccc([N+](=O)[O-])c2)N(C(C)=O)n2c(C)nnc2S1	-13	-19	i	0	54*
CCOC(=O)C1CCN(S(=O)(=O)c2ccc3c(c2)CCN3C(=O)C2CCC2)CC1	22*	12	i	0	8
COC(=O)NNC(=S)NCc1ccccc1	2	-7	i	-1	-17
Cc1ccc2[nH]c(O)c(N=NC(N)=S)c2c1	6	-1	i	1	2
CCCCOc1ccc(CSCCN=C(N)N)cc1	40*	-3	i	-7	-13
CN(C)S(=O)(=O)c1cc(NC(=O)CSc2ncc(C(F)(F)F)cc2Cl)ccc1Cl	-7	35	+	-11	-21
C=CCn1c(SCC(=O)Nc2cccc(OC)c2)nnc1-c1cccnc1	-3	0	i	3	-10
SMILES	NRP1-CendR mod	FAS-TE inh	Myeloid diff MLP	NadD block	CRFBP-R2 block
Cn1nnnc1SCc1nnc(-c2ccccc2Br)o1	-2	-5	i	0	-11
Cc1cccc(C)c1C(O)c1ncc(-c2ccccc2F)[nH]1 (stereo not drawn)	4	-3	i	3	·
COC(=O)c1ccc(CSc2nc3c(cnn3-c3ccc(F)cc3)c(=O)[nH]2)o1	-6	4	i	7	52*
Cc1ccc(Nc2cc(C)nc3ccc(C)cc23)cc1	21*	-3	i	-6	-1
CS(=O)(=O)Nc1ccccc1C(=O)Nc1ccc2c(c1)OCCO2	2	-4	+	-2	14
COc1cc(NC(=O)c2ccco2)c(C(=O)O)cc1OC	-6	-6	i	-4	20
C[C@H](NC(=O)[C@@H]1Cc2ccccc2CN1)C(=O)NCC1CCCO1 (stereo partly drawn)	7	-6	i	-4	2
COc1cc(-c2nnc(SCC(=O)c3ccccc3)o2)cc(OC)c1OC	1	8	i	-4	-23
CN1/C(=C\C(=S)NC(=O)c2cccc(Br)c2)C(C)(C)c2ccccc21	-38	18	+	2	-34
Cc1cc(F)ccc1S(=O)(=O)Nc1ccccc1C(=O)Nc1ncn[nH]1	19*	9	i	9	9
COc1ccc([N+](=O)[O-])cc1NC(=O)C(C)Sc1ccc(C)cc1 (stereo not drawn)	7	48	i	-4	0
CCn1nccc1NC(=O)c1csc([C@H]2C[C@H](O)[C@@H](CO)O2)n1	-9	-8	i	-8	·
NS(=O)(=O)c1ccc(N/C=C\C(=O)c2ccc3ccccc3c2)cc1	-15	-29	i	10	3
O=C(Nc1ccccc1)Nc1ccccc1C(=O)NCc1ccccc1	5	8	i	-9	-6
COc1ccc(C(=O)CC(Nc2ccc([N+](=O)[O-])cc2)c2ccc(Cl)cc2)cc1 (stereo not drawn)	-11	40	+	3	43
O=S(=O)(Cc1ccccc1)Nc1ccc(Br)cn1	10	-3	i	-2	-7
CCCN(C(=O)CSCc1ccc(Cl)cc1)c1c(N)n(Cc2ccccc2)c(=O)[nH]c1=O	27*	-2	·	-2	-2
Cc1ccc(NC(=O)COC(=O)CN2C(=O)c3ccccc3C2=O)cc1	12	-7	i	-4	15
CC(=O)OC[C@@H]1CN(Cc2cccc(C(F)(F)F)c2)C[C@H](n2cnc3c(NCc4ccco4)ncnc32)O1	40*	11	i	7	·
O=C(NCCC1=CCCCC1)C1CCN(S(=O)(=O)c2ccccc2C(F)(F)F)CC1	14	6	i	-3	-18
COc1ccc2nc(N=NC3=C(O)CC(C)(C)CC3=O)sc2c1	12	2	i	9	50*
CCCCNC(=O)C(C)N(CCN(C)C)C(=O)CCCN1C(=O)NC(c2ccc([N+](=O)[O-])cc2)C(C(=O)OCc2ccccc2)=C1C (stereo not drawn)	-8	8	+	0	-4
CCC(C)SCC(=O)Nc1ccc(S(=O)(=O)N2CCOCC2)cc1OC (stereo not drawn)	1	0	i	-7	-2
CCOc1ccc(N(CC(=O)N2CCc3ccccc32)S(=O)(=O)c2c(C)noc2C)cc1	-13	35	+	-1	-4
Cc1c(NC(=O)CSc2nc(N)cc(N)n2)c(=O)n(-c2ccccc2)n1C	20*	-6	i	6	0
COCCCn1c(SCC(=O)NC2CCS(=O)(=O)C2)nnc1-c1ccc(Cl)cc1 (stereo not drawn)	23*	-3	i	12	1
CN(C)C(=O)c1cccc(-c2cnc3cccnn23)c1	14	-8	i	5	·

From PubChem
